PLK1 PBD block – inhibitors of human PLK1 polo-box domain binding. P53350. Plk1 PBD binding of FITC phosphopeptide, fluorescence polarization. Potency, µM, for the others: max response, negative = inhibition, hits mostly inhibitors. 360,000 tested, 2.8% active; further: potency means the concentration at half of the fitted maximal effect; series mostly up to about 57 µM; on the % scale 0 is the no-effect control and ±100 the full control effect; nearly all actives have a fitted effect of over 65% in size
Target sequence (P53350 whole entry, looked up, the tested form may be a part): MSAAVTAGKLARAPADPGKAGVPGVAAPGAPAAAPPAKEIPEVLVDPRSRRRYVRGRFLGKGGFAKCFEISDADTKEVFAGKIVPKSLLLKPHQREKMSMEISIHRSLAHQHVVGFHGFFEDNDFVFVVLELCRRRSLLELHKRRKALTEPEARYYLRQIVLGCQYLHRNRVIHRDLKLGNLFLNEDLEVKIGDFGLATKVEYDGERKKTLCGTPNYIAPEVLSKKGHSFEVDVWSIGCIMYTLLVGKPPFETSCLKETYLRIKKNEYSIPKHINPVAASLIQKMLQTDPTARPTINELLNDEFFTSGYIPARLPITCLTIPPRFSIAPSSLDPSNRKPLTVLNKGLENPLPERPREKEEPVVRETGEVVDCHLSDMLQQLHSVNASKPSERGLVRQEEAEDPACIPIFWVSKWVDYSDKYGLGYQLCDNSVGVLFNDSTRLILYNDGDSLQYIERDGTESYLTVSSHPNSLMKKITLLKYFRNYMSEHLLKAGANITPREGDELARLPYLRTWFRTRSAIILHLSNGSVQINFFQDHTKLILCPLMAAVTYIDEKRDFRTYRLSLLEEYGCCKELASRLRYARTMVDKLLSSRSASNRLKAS
MBNL1-CUG inh – MBNL1-poly(CUG) RNA binding inhibition | Q9NR56 | TR-FRET MBNL1-His/biotin-(CUG)12 binding, 665/545 ratio | Potency, µM (highest dose often 57.5 µM), without a hit: at the top dose activity change, negative = inhibition, usual class: inhibitors | 280,000 tested, 0.036% active; active means well fitted inhibition curve with a large enough effect in the signal ratio, with a control signal flat, not every such curve was filed as active; inconclusive means small, poorly fitted or top-dose-only effect, or effect the other way, or a change in a side signal; inactive means no such curve, though single readings can be large or run the other way; the % refers to the signal ratio; further: potency means the concentration at half of the fitted maximal effect; on the % scale 0 is the no-effect control and ±100 the full control effect
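TR-FRET between His-tagged MBNL1 and biotin-(CUG)12 RNA, detected with Tb anti-His antibody (0.055 ng/ul) and streptavidin-XL665 (5 nM), 60 min at room temperature. Compounds titrated 92 nM to 58 uM; 665/545 nm ratio normalized to buffer and complex controls.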
KCNH2 WT inh – blocks the wildtype human KCNH2 potassium channel; 340,000 tested, 0.37% active; Q12809; U2OS, BacMam KCNH2, thallium flux FluxOr; hits give low values; activity change, % at 1.84 µM; AID 720551;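 active means maximum activity change below -70%; inconclusive means maximum activity change between -70% and -50%; inactive means maximum activity change above -50%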; further: on the % scale 0 is the no-effect control and ±100 the full control effect
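U2OS cells transduced with wild-type KCNH2 virus are loaded with FluxOr dye for 45 min, and thallium flux is measured in kinetic reads before and after stimulation buffer. Rate constants are normalized to DMSO controls.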
KCNH2 3.1 inh – KCNH2 3.1 (human) potassium channel inhibition. 340,000 tested, 0.95% active. U2OS KCNH2 3.1, thallium flux FluxOr; hits give low values. activity change, % (tested at about 1.8 µM);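 active means maximum activity change below -70%; inconclusive means maximum activity change from -70% to -50%; inactive means maximum activity change above -50%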;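 further: thallium influx rate constant from kinetic fluorescence after stimulation buffer; on the % scale 0 is the no-effect control and ±100 the full control effect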
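Thallium flux via FluxOr fluorescence (Red40 quencher, 45 min loading) in U2OS cells virally expressing the KCNH2 3.1 isoform (1.77 x 10^8 /mL virus, overnight at 37 C). Rate constants from 2-min kinetic reads post-stimulation, normalised to positive and negative controls.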
VDR inh – blocks the human vitamin D receptor; VDR-SRC2-3 peptide fluorescence polarization, 2 h; Potency, µM, for inactives: max response, negative = inhibition, most hits filed as inhibitors; 400,000 tested, 0.93% active; further: potency means the concentration at half of the fitted maximal effect; on the % scale 0 is the no-effect control and ±100 the full control effect
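Signal is fluorescence polarization, reporting how far test compounds block the interaction of VDR with the SRC2-3 coregulator peptide after a 2 h room-temperature incubation.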
CBFb-RUNX1 inh – blocks binding between human CBF-beta and RUNX1. Q01196+Q13951. AlphaScreen CBFb-His/RUNX1-biotin binding, biochemical. Potency, µM (doses to about 59.8 µM), inactives show at the highest dose activity, negative = inhibition, hits mostly inhibitors. 230,000 tested, under 10 active. AID 1477; further: % of control where 0% means no effect
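Bead-based AlphaScreen assay; binding partners His-tagged CBF-beta and biotinylated RUNX1 at 30 nM each. Compound exposure 15 min after a 20-min protein preincubation; bead step 90 min; all steps at room temperature.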
Numbers without * were called inactive; ? = inconclusive; · = no result shown; [ ] = remark or other dose. Compounds with a hit are over-represented: about 3.8% of the library has one in this group of screens. Unless noted, the call rests on the fitted dose curve; in most records, active means well fitted curve in the direction sought with a large enough effect; inconclusive means small, poorly fitted or top-dose-only effect, or another doubt; inactive means no such curve, though single readings can be large; an effect the other way counts as inactive or inconclusive.

SMILES	PLK1 PBD block	MBNL1-CUG inh	KCNH2 WT inh	KCNH2 3.1 inh	VDR inh	CBFb-RUNX1 inh
Cc1cc(NC(=O)CSc2ncc(CO)n2Cc2ccc(F)cc2)no1	-11%	-5%	-3	1	12%	·
Cn1c(CN2CCCC2)nc2cc(NC(=O)COc3ccc(Cl)cc3)ccc21	0%	-2%	12	-4	15%	-2%
CC(C(=O)N1CCCCC1)N(C)CC(=O)Nc1ccc(Cl)cc1 (centres undefined)	12µM*	-6%	·	7	?	3%
Cc1nn(C(=O)CCCn2cc([N+](=O)[O-])cn2)c(C)c1Cl	21µM*	13%	3	1	-8%	-3%
O=C(Nc1cccc(O)c1)c1ccc2c(c1)C(=O)N(Cc1ccco1)C2=O	-7%	?	3	15	-2%	·
CCn1ccnc1CN1CCc2c([nH]c3ccccc23)C1C1CCCCC1 (centres undefined)	27µM*	-2%	5	-6	?	-7%
CC(C)c1ccc(Nc2c(-c3ccsc3)nc3ccc(Cl)cn23)cc1	·	·	·	·	12%	·
O=Cc1cn(CC(=O)N2CCCc3ccccc32)c2ccccc12	2.7µM*	-2%	-14	5	-13%	-8%
O=[N+]([O-])c1ccc(N2CCN(c3cccc(Cl)c3)CC2)nc1	-7%	6%	23	-32	14%	·
COc1ccc(/C=N/Nc2nncn2N)cc1Br	-20%	?	-1	15	22µM*	·
CCCN(CCC)c1nn2c(=O)c(C(=O)NCc3cccc(OC)c3)cnc2s1	·	·	·	·	-1%	·
O=C(c1ccccc1)n1nnc2ccccc21	6µM*	-3%	-1	3	-9%	-1%
CC(=O)Nc1ccc(SCC(=O)Nc2ccc3c(c2)OCCO3)cc1	12µM*	·	-21	6	?	·
CC(C)(C)c1cc(O)c(C(C)(C)C)cc1O	·	·	·	·	28µM*	-2%
CC1Cc2cc(/C(O)=C3/C(=O)C(=O)N(CC4CCCO4)C3c3ccco3)ccc2O1 (centres undefined)	30µM*	0%	-1	-2	-12%	3%
CCc1cccc(C)c1NC(=O)C1CCN(c2nnc(C)c3c(C)n(-c4ccccc4)nc23)CC1	·	·	·	·	5%	·
CCOc1cc(/C=C(\C#N)C(=O)Nc2cccc(C(=O)O)c2)ccc1OCc1ccccc1Cl	21µM*	2%	-8	-22	?	·
Cc1ccc(C2=Nc3ccccc3NC(c3ccncc3)=N2)cc1	·	·	·	·	2%	·
O=C(Nc1cc(S(=O)(=O)N2CCOCC2)ccc1N1CCOCC1)c1ccc(Cl)nc1	30µM*	-3%	5	13	-23%	9%
Cc1cccc(CSCc2ccc(C(=O)O)o2)c1	24µM*	-13%	0	-16	-6%	·
COc1ccc2[nH]c3c(c2c1)CCN1C(=O)C(CC(=O)NCc2ccc(OC)c(OC)c2)C[C@H](C(=O)N2CCCCC2)[C@@]31CCc1ccccc1 (some centres undefined)	21µM*	·	-7	2	?	·
Cc1cccn2c(=O)c(/C=C(\C#N)c3nc4ccccc4s3)c(Oc3ccc(Br)cc3)nc12	·	·	·	·	79µM*	·
COCCCNC(=O)c1cc(OC)c(OC)c(OC)c1	30µM*	1%	4	2	-13%	-1%
O=[N+]([O-])c1cc(C(F)(F)F)ccc1NCCCCNS(=O)(=O)c1ccc(Cl)cc1	6%	·	-8	-103*	-9%	-21%
CN(C(=S)NC(=O)c1ccc(Cl)cc1)C1CCCCC1	21µM*	-5%	-74*	-15	-29%	·
SMILES	PLK1 PBD block	MBNL1-CUG inh	KCNH2 WT inh	KCNH2 3.1 inh	VDR inh	CBFb-RUNX1 inh
COc1ccc(N2C(=O)CC(Sc3nc4ccccc4s3)C2=O)cc1 (centres undefined)	-15%	·	-6	0	6%	2%
COc1cc(/C=C2\NC(=S)N(C)C2=O)ccc1OCc1ccccc1F	-10%	0%	3	17	-2%	·
CC(C)c1ccc(/C=C2\SC(=S)N(CCC(=O)NCCCn3ccnc3)C2=O)cc1	-19%	18%	-1	-77*	4%	·
O=C(Oc1ccc(C(=S)N2CCOCC2)cc1Br)c1ccccc1F	24µM*	·	0	1	?	-19%
CCOc1ccccc1-c1nnc2n1N=C(c1c(OC)cccc1OC)CS2	·	·	·	·	·	4%
Cc1cccc(CSc2ncccc2C(=O)O)c1	-1%	-9%	-87*	5	5%	5%
COc1ccc(Cl)c2sc(N3CCN(C(=O)c4ccco4)CC3)nc12	-4%	·	-14	3	-3%	·
C=CCNC(=O)C(=O)NCC(c1ccc2c(c1)OCO2)N1CCN(c2ccc(F)cc2)CC1 (centres undefined)	24µM*	2%	10	-7	?	·
CCCN(C(=O)COC(=O)c1nc2nccc(C)n2n1)C1CCS(=O)(=O)C1 (centres undefined)	24µM*	·	1	-5	?	·
Cc1cccc(C)c1NC(=S)N/N=C1\CC2CC=CC12 (centres undefined)	15µM*	-7%	7	-131*	?	6%
CCOC(=O)CCCNC(=O)N1CCc2nc(-c3ccccc3)c3c(c2C1)CO[C@@H](C)C3	·	·	·	·	·	18%[13.1 µM]
Cc1ccc(-c2nc3c(c(SCC(=O)Nc4cccc(C(=O)O)c4)n2)Cc2cccc(C)c2O3)cc1	·	·	·	·	6%	·
CC1Sc2ccc(S(=O)(=O)CCC(=O)N(C)Cc3ccco3)cc2NC1=O (centres undefined)	?	-2%	-8	-9	-9%	·
Cc1ccc(N2CCN(C(=O)c3cn(C)c4ccc(S(=O)(=O)N5CCCC5)cc4c3=O)CC2C)cc1 (centres undefined)	·	·	·	·	-4%	·
Nc1nc(CN2CCCCCC2)nc(Nc2ccccc2)n1	-24%	-6%	3	-32	7%	-5%
CCC1=C(c2ccc(C)cc2)S(=O)(=O)N=C1N1CCC(C(=O)Nc2ccccc2C(=O)OC)CC1	·	·	·	·	-3%	·
Cc1ccc(NC(=O)Cn2nc(C)n3cccc3c2=O)c(C)c1	·	·	·	·	16%	·
COc1ccc(-c2nc(CNS(=O)(=O)c3ccc(Br)cc3)cs2)cc1	·	·	·	·	8%	·
COc1cc(/C=C2\CCC(C3CCCC3)C2=O)cc(OC)c1OC (centres undefined)	0%	6%	6	6	7%	·

Assay outcomes from PubChem BioAssay.
